# Screening results: PubChem BioAssay, National Center for Advancing Translational Sciences (NCATS)
# A selection: hits, their analogues and other compounds. The true share with any hit is near 9%.
# PLK1 PBD block – qHTS for Inhibitors of PLK1-PDB (polo-like kinase 1 - polo-box domain): Primary Screen; Plk1 PBD binding of FITC phosphopeptide, fluorescence polarization; Potency, µM, for inactives: max response, negative = inhibition, most hits filed as inhibitors; actives 2.8% (n = 360,000); note: series mostly up to about 57 µM; % is set by controls: 0 for no effect and ±100 for the full control effect; nearly all actives have a fitted effect of over 65% in size
# ALOX12 inh – Primary qHTS assay for inhibitors of human arachidonate 12S-lipoxygenase (ALOX12): Round 2; AID 1671190, 2021; purified 12hLO, xylenol orange hydroperoxide absorbance; Potency, µM (doses to about 108 µM), for the others: at the highest dose activity change, negative = inhibition, actives largely listed as inhibitors; actives 1.1% (n = 580,000); note: % is set by controls: 0 for no effect and ±100 for the full control effect
#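 Purified human 12hLO at 150 nM in 25 mM Hepes, 0.01% Triton X-100, pH 7.0, preincubated 15 min at room temperature with compound. Reaction started with 40 uM arachidonic acid, 30 min at room temperature. Hydroperoxide measured by Fe-xylenol orange, 573/405 nm absorbance ratio.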
# BAZ2B inh – qHTS Assay for Inhibitors of BAZ2B; Bromodomain adjacent to zinc finger domain protein 2B (Homo sapiens), Q9UIF8; AlphaScreen BAZ2B-H3K14Ac peptide displacement; Potency, µM (top dose mostly 114 µM), for the others: at the highest dose activity change, negative = inhibition, most hits filed as inhibitors; actives 4.4% (n = 360,000); AID 504333, 2011; note: % is set by controls: 0 for no effect and ±100 for the full control effect; nearly all actives have a fitted effect of over 60% in size
#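 Inhibition is scored as reduced AlphaScreen emission. The BAZ2B/b-H3(5-23)K14Ac complex (50 nM each) in PBS pH 7.4, 0.01% Tween-20 meets compound (up to 110 uM) for 30 min at RT before bead addition.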
# JMJD2A Tudor inh – qHTS Assay for Inhibitors of JMJD2A-Tudor Domain; AlphaScreen JMJD2A-Tudor / H3K4me3 peptide binding; Potency, µM (titrated, usually from 114 µM), inactives show at the top dose activity change, negative = inhibition, actives largely listed as inhibitors; actives 4.4% (n = 390,000); Lysine-specific demethylase 4A (Homo sapiens), O75164; note: % is set by controls: 0 for no effect and ±100 for the full control effect; nearly all actives have a fitted effect of over 50% in size
# Target sequence (O75164 whole entry, looked up, the tested form may be a part): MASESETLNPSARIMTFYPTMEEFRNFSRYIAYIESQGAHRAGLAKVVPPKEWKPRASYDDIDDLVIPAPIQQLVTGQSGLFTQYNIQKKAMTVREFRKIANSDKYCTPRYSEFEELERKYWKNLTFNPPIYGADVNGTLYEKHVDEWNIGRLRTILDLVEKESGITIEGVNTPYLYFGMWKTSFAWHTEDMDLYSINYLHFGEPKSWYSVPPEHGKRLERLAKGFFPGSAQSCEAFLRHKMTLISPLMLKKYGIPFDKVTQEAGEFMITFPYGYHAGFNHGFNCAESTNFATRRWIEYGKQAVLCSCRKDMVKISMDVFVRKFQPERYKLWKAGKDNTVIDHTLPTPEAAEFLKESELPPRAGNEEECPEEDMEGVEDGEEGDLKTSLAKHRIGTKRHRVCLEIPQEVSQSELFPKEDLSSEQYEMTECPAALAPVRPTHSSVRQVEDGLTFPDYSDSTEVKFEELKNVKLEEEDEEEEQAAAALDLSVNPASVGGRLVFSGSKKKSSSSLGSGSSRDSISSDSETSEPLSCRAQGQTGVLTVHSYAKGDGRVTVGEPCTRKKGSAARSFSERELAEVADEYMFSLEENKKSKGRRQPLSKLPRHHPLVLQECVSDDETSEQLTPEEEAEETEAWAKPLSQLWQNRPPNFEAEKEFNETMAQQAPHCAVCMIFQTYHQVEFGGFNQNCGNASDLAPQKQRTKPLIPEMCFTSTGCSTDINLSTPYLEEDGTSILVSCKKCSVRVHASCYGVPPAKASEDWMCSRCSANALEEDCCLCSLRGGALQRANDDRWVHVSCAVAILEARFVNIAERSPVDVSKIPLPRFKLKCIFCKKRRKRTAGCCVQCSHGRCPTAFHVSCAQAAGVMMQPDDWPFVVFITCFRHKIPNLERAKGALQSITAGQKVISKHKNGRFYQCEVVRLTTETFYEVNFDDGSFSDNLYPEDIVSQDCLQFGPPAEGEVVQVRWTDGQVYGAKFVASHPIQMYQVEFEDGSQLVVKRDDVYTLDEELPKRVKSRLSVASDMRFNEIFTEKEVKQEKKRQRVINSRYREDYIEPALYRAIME
# HP1b chromo inh – HTS for Inhibitors of HP1-beta Chromodomain Interactions with Methylated Histone Tails | Potency, µM (highest dose often 114 µM), for the others: at the highest dose activity change, negative = inhibition, actives largely listed as inhibitors | AID 540317, 2011 | AlphaScreen HP1-beta / biotin-H3K9me3 peptide binding | actives 0.56% (n = 390,000) | Chromobox protein homolog 1 (Homo sapiens), P83916; note: nearly all actives have a fitted effect of over 70% in size
#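 Compound inhibition of the preformed complex between 50 nM HP1-beta and 50 nM biotinylated H3K9me3 peptide was read by AlphaScreen. Buffer was PBS pH 7.4 with 0.01% Tween-20. Incubations ran 30 min at room temperature, with 10 ug/mL donor/acceptor beads.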
# G9a block – qHTS Assay for Inhibitors of Histone Lysine Methyltransferase G9a | Potency, µM (series often up to 102 µM), for inactives: at the highest dose activity, negative = inhibition, actives largely listed as inhibitors | Histone-lysine N-methyltransferase EHMT2 (Homo sapiens), Q96KQ7 | AID 504332, 2011 | G9a H3K9 monomethylation, AlphaScreen, 2 h | actives 8.8% (n = 350,000); note: % is set by controls: 0 for no effect and ±100 for the full control effect; nearly all actives have a fitted effect of over 75% in size
#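 Methyltransferase reactions run at room temperature for 2 h (20 nM enzyme, 500 nM biotin-H3K9 peptide, 20 uM SAM) after a 15 min compound preincubation; product detected by AlphaScreen beads and anti-H3K9me1 antibody.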
# The depositor's hits bear a star; u = inconclusive; x = no result shown; ! = not active in a repeat; [ ] = dose if it differs, or a comment. Calls come from the whole dose curve; as a rule, active = well fitted curve in the direction sought with a large enough effect; inconclusive = small, poorly fitted or top-dose-only effect, or another doubt; inactive = no such curve, though single readings can be large; an effect the other way counts as inactive or inconclusive. Potency is the fitted concentration of half-maximal effect.
SMILES,PLK1 PBD block,ALOX12 inh,BAZ2B inh,JMJD2A Tudor inh,HP1b chromo inh,G9a block
Cc1cc(NC(=O)CCC(=O)N(Cc2ccco2)C(C(=O)NC2CCCCC2)c2cccs2)no1 (configuration not stated),4%,-28%,-13%,2%,16%,u
CC(C)CC(=O)Nc1ccc(C(=O)CN2CCN(c3ccc(O)cc3)CC2)cc1,-29%,u,50µM*,u,-33%,5µM*
COc1ccc(CNc2ccc(C)cc2)cc1Br,-7%,0%,50µM*,-36%[57.1 µM],u,u
N#CCC(=O)N/N=C/c1ccc(OC2CSC2)cc1,-16%,-6%,-29%,-21%,21%,-1%
COc1ccc2[nH]c3c(c(=O)c2c1)CCCC3,-1%,-3%,x,x,x,x
CCOC(=O)Cc1csc(NC(=O)c2sc3nc4cc(C)ccc4cc3c2N)n1,-3%,u,13%,40µM*,3%,71µM*
CNC(=S)N1N=C(c2cccs2)CC1c1ccc(OC)cc1 (configuration not stated),-3%,-4%,u,-5%,48%,7%
C#CCNC(=O)C1CN(c2cccc(Cl)c2)C(=O)N1 (configuration not stated),x,50µM*!,x,x,x,x
Cc1cc(NC(=O)CSc2nc3cc(Cl)ccc3o2)no1,3%,-17%,-15%,-11%,-13%,-21%
CCn1c(SCC(=O)N/N=C/C=C\c2ccco2)nc2ccccc21,-19%,u,45µM*,u,-11%,16µM*
Cc1nnc(N2C(=O)C(O)=C(C(=O)c3ccco3)C2c2cccc([N+](=O)[O-])c2)s1 (configuration not stated),-6%,u,-12%,-28%,29%,21%
O=C(CNC(=O)c1ccccc1F)N/N=C/c1cccs1,2%,18%,1%,-17%,27%,8%
O=C1CN(C(=O)CSc2nnc(Nc3ccccc3)s2)c2ccccc2N1,-14%,-27%,-9%,-16%,9%,u
CNc1ccccc1C(C)(C)c1cc(C)[nH]n1,8.4µM*,-5%,-18%,u,12%,1%
CCOc1cccc2sc(NC(=O)c3ccc(S(=O)(=O)N4CCCCC4)cc3)nc12,x,45µM*,2%,-24%,17%[57 µM],-1%[59 µM]
CC1(C(=O)NS(=O)(=O)c2ccc3ccccc3c2)CCN1C(=O)Cc1ccc(-c2ccccc2)cc1 (configuration not stated),42µM*,u,x,x,x,x
CS(=O)(=O)c1cccc(C(=O)OCc2ccc(F)cc2)c1,x,21%,x,x,x,x
S=c1[nH]nc(-c2cc(-c3ccsc3)n[nH]2)n1-c1cccc2ccccc12,-21%,u,u,u,1%,8.9µM*
Cc1ccc(N2CCN(S(=O)(=O)c3ccc(-n4cnnn4)cc3)CC2)c(C)c1,-15%,5%,-11%,-12%,23%,-8%
COc1cc(CNC(C)c2ccccc2)cc(Br)c1OCc1ccccc1 (configuration not stated),-6%,0%,45%,80%,119%,20%
N#Cc1cccc(NC(=O)CSc2sc3c(O)cc(=O)[nH]c3c2C#N)c1,-24%,-3%,u,u,-20%,u
